High-throughput results deposited in PubChem BioAssay by SRMLSC.
Hits are enriched below; roughly 6.8% of the tested compounds scored in any of these assays.
Spn MK inh: S. pneumoniae mevalonate kinase inhibition; purified MK, PK/LDH-coupled NADH absorbance 340 nm; inhibition, % at 10 µM; 65,000 tested, 0.48% active;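 active means ranked among the strongest by inhibition in the single 10 µM screen, a fixed top-ranked set picked for dose follow-up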
Fluor 339 460: intrinsic fluorescence of library compounds, ex339/em460 – biochemical, MLSMR library, data from DPM-DC assay, artefact control, profiling panel | compound autofluorescence, ex339/em460 nm, NADH buffer; hits give high values; 1 = no-compound wells, NADH background | fluorescence fold increase at 10 µM | 65,000 tested, 5.5% active | AID 709;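 active means at 10 µM, mean starting fluorescence two-fold or more over control wells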;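 further: signal is the first read of a kinetic run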
Spn PMK inh: S. pneumoniae PMK inhibition; purified PMK, PK/LDH-coupled NADH absorbance 340 nm; inhibition, % at 10 µM; 65,000 tested, 0.49% active;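 active means top-ranked compounds by inhibition in the single 10 µM screen, taking a fixed number of the strongest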
NADH enzymes: inhibition of NAD/NADH coupling enzymes, library profiling; coupled PK/LDH NADH assays, four targets; IC50, µM (highest dose often 10 µM); 65,000 tested, 0.02% active; AID 774;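 active means single-dose screening hits from any of four coupled enzyme assays that gave an IC50 when retested across doses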;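 further: the DPM-DC format reads NADH fluorescence rather than 340 nm absorbance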
DPM-DC inhibit: blocks S. pneumoniae diphosphomevalonate decarboxylase. purified DPM-DC, PK/LDH coupled NADH fluorescence. calls only at 10 µM. 65,000 tested, 0.49% active. AID 556;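 active means the 320 compounds with the highest percent inhibition in the single-dose primary screen, excluding strongly autofluorescent ones, cut at about 32% in these data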;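 further: kinetic rate of NADH fluorescence loss reporting ADP formed by the decarboxylase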
Abs 340nm: compound absorbs light at 340 nm; compound absorbance at 340 nm, fold over control; fold change at 10 µM; 65,000 tested, under 10 active;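 active means at 10 µM dose, initial 340 nm absorbance at least 2 fold that of control wells; inactive means change under 2 fold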;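 further: initial absorbance extrapolated from kinetic A340 decline of NADH oxidation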
Each line names hits and unclear results; the compound was inactive in the other large screens.

CC1(C)Cc2ccccc2-c2n[nH]c(=S)n21	none
CC(=O)Nc1ccc(S(=O)(=O)N2CCN(C(C)CCc3ccccc3)CC2)cc1 (stereo not given)	none
COc1cc(CN(C)CCc2ccccn2)cc(OC)c1OC	Spn MK inh 52
CCOC(=O)C(C)Sc1nc(-c2ccco2)cc(C(F)(F)F)c1C#N (stereo not given)	Fluor 339 460 2.8
COc1ccc(-c2nn(C)c3sc(C(=O)NCc4ccco4)cc23)cc1OC	Fluor 339 460 3.1
Cc1ccc(-c2nc(C#N)c(NCc3cccc4c3OCO4)o2)cc1	Fluor 339 460 2.64
Cc1cccc(Nc2ccccc2C(=O)O)c1C	none
CCN1CCN(Cc2c(O)ccc3c(=O)c(-c4ccc(OC)c(OC)c4)c(C)oc23)CC1	Fluor 339 460 3.87 (not shown: DPM-DC inhibit)
CC(C)c1cc(C(=O)Nc2ccc3c(c2)OCO3)no1	none
CCN(Cc1cc2ccccc2[nH]c1=O)C(=O)C1CCCCC1	none
Cc1ccc(-c2cc(C(=O)NCc3ccco3)c3ccccc3n2)o1	Fluor 339 460 4.9 (not shown: DPM-DC inhibit)
CCC(=O)N1CN(S(=O)(=O)c2ccc(C)cc2)CC1C (stereo not given)	none
Cn1c(CNC(=O)Cc2ccc3c(c2)OCO3)nnc1SCc1ccccc1	none
CCCS(=O)(=O)N1CCN(C(=O)COc2ccc(-c3ccccc3)cc2)CC1	none
CC(C)CCNC(=O)C(c1cccs1)N(CC1CCCO1)C(=O)Cn1nnc2ccccc21 (stereo not given)	none
N#Cc1nc(-c2ccc(OCc3ccccc3)cc2)oc1N1CCOCC1	none
O=C(NCc1ccc2c(c1)OCO2)c1c[nH]c2ccc(S(=O)(=O)N3CCOCC3)cc2c1=O	Fluor 339 460 2.04
CN1CCN(Cc2cc(=O)oc3cc4c(cc23)CCC4)CC1	none
CCCCc1cc(=O)oc2cc(C)c(CN3CCCC3)c(O)c12	none
c1nc(N2CCOCC2)c2sc3nc(N4CCOCC4)c4c(c3c2n1)CCCC4	none
COc1ccccc1N1CCN(Cc2ccsc2)CC1	Spn MK inh 42.0
COc1ccc2c(c1)OC1(C)CC2C(C(=O)c2ccccc2OC)C(=O)N1 (stereo not given)	Spn PMK inh 28
COc1ccc(S(=O)(=O)N2CCC(N3CCCCC3)CC2)cc1	none
CCOC(=O)c1sc(C)c(C(N)=O)c1NC1=NCCCCC1	Fluor 339 460 2
COc1ccccc1NC(=O)N1CCN(c2cc(-c3ccccc3)nc3ncnn23)CC1	none
COCCn1nnnc1CN(Cc1cc2cc(OC)c(OC)cc2[nH]c1=O)C1CCCC1	Fluor 339 460 2.74
CC(Oc1ccc(Cl)cc1Cl)C(=O)Nc1ncccn1 (stereo not given)	none
Cc1ccc(-c2csc3n[nH]c(=S)n23)cc1	Spn MK inh 88
COc1cc2cc(CN(CCO)S(=O)(=O)c3ccccc3Cl)c(=O)[nH]c2cc1OC	Fluor 339 460 3.08
CCc1ccc(CC)c(S(=O)(=O)Nc2ccc(O)c(C(=O)O)c2)c1	none
CCCn1nnnc1NCc1cccn1C	none
CC1=CC(c2ccccc2)n2nc(N3C(=O)C4CC=CCC4C3=O)nc2N1 (stereo not given)	Fluor 339 460 2.33 (not shown: DPM-DC inhibit)
Cc1nnc(Sc2nc(Sc3nnc(C)s3)nc(N3CCN(C)CC3)n2)s1	none
COc1ccc(Cn2c(CCC(=O)NCc3ccco3)nc3cccnc32)cc1	none
CCOCCCNc1ncnc2c1[nH]c1ccccc12	none
COC(=O)c1[nH]c2cc(OC)c(OC)cc2c1NC(=O)CN1CCN(Cc2ccccc2)CC1	Fluor 339 460 3.72 (not shown: DPM-DC inhibit)
Nc1nc(N2CCOCC2)nc2ccccc12	Fluor 339 460 4 (not shown: DPM-DC inhibit)
CN1C(=O)CC(C(=O)O)SC1=Nc1cccc(C(F)(F)F)c1 (stereo not given)	none
N=c1oc2ccc3ccccc3c2cc1-c1nnc2n1CCCCC2	Fluor 339 460 2.1 (not shown: DPM-DC inhibit)
O=C(Cc1ccc(-n2cccc2)cc1)N1CCc2ccccc21	none
NC(=O)c1nc(C2CCCCC2)nc2c1[nH]c(=O)n2-c1ccc(F)cc1	Fluor 339 460 2.1 (not shown: DPM-DC inhibit)
O=C(Nc1ccc(S(=O)(=O)N2CCCCCC2)cc1)C1CCCO1 (stereo not given)	none
Cc1ccc2[nH]c3c(NCCN4CCOCC4)ncnc3c2c1	none
O=C(Nc1cnn(Cc2ccccc2)c1)c1cc2nc(-c3ccco3)cc(C(F)(F)F)n2n1	Fluor 339 460 3.3 (not shown: DPM-DC inhibit)
C(=N\C(/N=C/c1ccco1)c1ccco1)/c1ccco1	Fluor 339 460 2
CCOC(=O)c1[nH]c2ccc(OCC)cc2c1NC(=O)CN1CCN(c2ccccc2)CC1	Fluor 339 460 3.24
O=C(CCc1nc(-c2ccccc2)no1)NCC1CCCO1 (stereo not given)	none
O=C(Cc1ccccc1)Nc1ccc(-c2nnc(-c3ccco3)o2)cc1	Fluor 339 460 2.6
Cc1cc2oc(=O)c3c(c2cc1OC(=O)c1ccco1)CCCC3	none
CCc1nc2ccccc2n(CCOCCn2c(=O)c(CC)nc3ccccc32)c1=O	none
COc1cc(CCC(=O)N2CCN(S(=O)(=O)c3ccc(C)c(C)c3)CC2)cc(OC)c1OC	none
O=C(CSc1cccc2cccnc12)NCc1ccco1	Fluor 339 460 4.87 (not shown: DPM-DC inhibit)
CCOC(=O)N1CCC(N2Cc3cccc(C(=O)NC(C)c4ccc5c(c4)OCCO5)c3C2=O)CC1 (stereo not given)	none
CC(=O)C(C)Oc1ccc2c3c(c(=O)oc2c1)CCCCC3 (stereo not given)	Fluor 339 460 3.7 (not shown: DPM-DC inhibit)
Cn1nc(-c2ccc(Cl)cc2)c2cc(C(=O)N3CCN(C(=O)c4ccco4)CC3)sc21	none
Nc1nnc(-c2cc3ccccc3oc2=O)s1	Fluor 339 460 3 (not shown: DPM-DC inhibit)
COc1ccc(OC)c(-c2cc(C(=O)Nc3c(C)nn(Cc4ccc(Cl)cc4)c3C)no2)c1	none
CC(=O)C(Sc1nc(-c2ccc(F)cc2)nc2c1c(=O)n(C)c(=O)n2C)C(C)=O	none
C/C(NC1CCCCC1)=C(/C#N)C(=O)NCCN1CCOCC1	none
CCCc1cc(=O)oc2cc(C)cc(OCC(=O)O)c12	Fluor 339 460 3.88 (not shown: DPM-DC inhibit)
CCOC(=O)N1CCC(NC(=O)c2cc3cc4cc(OC)ccc4nc3o2)CC1	Fluor 339 460 5.1 (not shown: DPM-DC inhibit)
CCCCCC(=O)Nc1ccc2oc(-c3cccnc3)nc2c1	Fluor 339 460 3.7 (not shown: DPM-DC inhibit)
COC(=O)c1c(NC(=O)c2nn(C)cc2Cl)sc2c1CCCC2	Fluor 339 460 2.4 (not shown: DPM-DC inhibit)
COc1ccc(-c2csc(Cc3nnc(N4CCOCC4)n3-c3ccccc3)n2)cc1	none
Cc1cc(C)n(-c2nc(NCC3CCCO3)c3c4c(sc3n2)COC(C)(C)C4)n1 (stereo not given)	Fluor 339 460 3.7 (not shown: DPM-DC inhibit)
O=C1CCC(C(=O)N(c2ccccc2)C2(C(=O)NC3CCCCC3)CCCCC2)N1 (stereo not given)	none
Cc1csc2ncc(C(=O)NCc3ccccc3Cl)c(=O)n12	Fluor 339 460 2.1 (not shown: DPM-DC inhibit)
COc1ccc(-c2nnc(SCC(=O)NC(=O)NCc3ccco3)o2)cc1	none
S=c1[nH]nc(COc2ccc(Cl)cc2)o1	none
COC(=O)c1ccc(OCC(=O)Nc2nn(-c3ccccc3)nc2C(N)=O)cc1	Fluor 339 460 2.2
COc1ccc(NC(=O)CSc2nnc(-c3ccncc3)n2CC2CCCO2)c(OC)c1 (stereo not given)	none
CCOc1ccc(CNC(=O)C2CCN(S(=O)(=O)N3CCCC3)CC2)cc1OC	Spn PMK inh 26
COc1ccc(-c2nnc3ccc(SCC(=O)N4CCN(c5ccccc5)CC4)nn23)cc1OC	none
